From PubChem BioAssay (NCATS) come the findings set out here.

The source made the active and inactive calls.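 How the source made its calls: active means compounds whose dose series gives a full or clear partial fitted curve of increased nuclear translocation; inconclusive means weak partial curve or effect only at the top dose; inactive means no dose-dependent translocation response.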 A value given as a limit tells only on which side of the number the result lay.
Potency means the concentration at half of the fitted maximal effect.

For the test, the target named is Glucocorticoid receptor (Homo sapiens) (UniProt P04150). Nature of the test: GR-GFP Redistribution (AID 450). The conditions noted are these: U2OS GR-GFP nuclear translocation, laser cytometry, 2 h; series mostly up to 20.6 µM.
Sequence of Glucocorticoid receptor (Homo sapiens) (P04150 whole entry, looked up): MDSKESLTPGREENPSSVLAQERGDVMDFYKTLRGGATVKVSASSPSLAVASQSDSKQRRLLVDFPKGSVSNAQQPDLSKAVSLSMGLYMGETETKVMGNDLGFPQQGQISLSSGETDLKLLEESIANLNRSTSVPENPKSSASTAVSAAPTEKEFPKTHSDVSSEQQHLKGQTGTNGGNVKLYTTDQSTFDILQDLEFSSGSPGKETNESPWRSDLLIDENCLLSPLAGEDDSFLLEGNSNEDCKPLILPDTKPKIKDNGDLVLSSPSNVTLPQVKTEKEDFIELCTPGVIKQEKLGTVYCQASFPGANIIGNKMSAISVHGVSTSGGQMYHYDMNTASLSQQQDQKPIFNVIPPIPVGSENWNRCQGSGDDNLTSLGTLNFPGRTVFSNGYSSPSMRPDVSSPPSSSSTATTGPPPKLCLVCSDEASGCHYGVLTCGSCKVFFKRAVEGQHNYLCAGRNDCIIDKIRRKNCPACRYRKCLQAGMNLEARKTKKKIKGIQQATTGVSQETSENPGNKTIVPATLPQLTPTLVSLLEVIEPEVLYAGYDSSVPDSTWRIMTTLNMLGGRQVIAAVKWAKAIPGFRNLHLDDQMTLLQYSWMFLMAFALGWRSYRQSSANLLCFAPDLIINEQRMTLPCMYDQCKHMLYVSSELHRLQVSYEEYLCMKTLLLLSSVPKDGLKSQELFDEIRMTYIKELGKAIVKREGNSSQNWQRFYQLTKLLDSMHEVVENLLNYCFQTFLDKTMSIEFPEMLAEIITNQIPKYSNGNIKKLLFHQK
`Cc1ccc(SCc2[nH]nc3c2C(c2ccc(C)o2)C(C#N)=C(N)O3)cc1` (centres undefined): the Potency is > 20.6 µM (inactive).

In the case of `C=C(Br)CN1CCN(CC(=C)Br)CC1`, the Potency was > 20.6 µM (inactive).

For `COc1cc(C2C(C(=O)c3ccc(C)o3)=C(O)C(=O)N2c2cc(C)on2)cc(OC)c1OC` (centres undefined), the Potency is > 20.6 µM (inactive).

Regarding `CCOC(=O)c1[nH]c2cc3c(cc2c1NC(=O)CN1CCc2ccccc2C1)OCO3`, the Potency was > 20.6 µM (inactive).

`O=C(CC(c1ccccc1)c1ccco1)N1CCOCC1` (centres undefined): the Potency was > 20.6 µM (inactive).

`CC1(C(=O)CSc2ncn[nH]2)CCC(=O)O1` (centres undefined): the Potency was > 20.6 µM (inactive).

In the case of `C=C(C)CN1CCN(c2c(CCC#N)c(C)c(C#N)c3nc4ccccc4n23)CC1`, the Potency is > 20.6 µM (inactive).

With `Cc1cc(=O)oc2c(CN3CCCCC3)c(O)c(Cl)cc12`, the Potency is > 20.6 µM (inactive).

For the molecule `COCCNc1oc(-c2ccc(Cl)cc2)nc1C#N`, the Potency was > 20.6 µM (inactive).

`CN1C(=O)C2(N=c3ccccc3=N2)c2ccccc21`: the Potency is > 20.6 µM (inactive).

`COc1ccc(Cn2ccnc2)cc1Br`: the Potency is > 20.6 µM (inactive).

With `CCOC(=O)c1c(C)n(C)c2ccc(OC)c(NC(=O)CN3CCCCC3)c12`, the Potency was > 20.6 µM (inactive).

Turning to `COc1ccccc1C(=O)NCC(=O)n1nc(C)cc1C`, the Potency was > 20.6 µM (inactive).

On to `CN(C)CCCO[C@H]1[C@H]([C@H](O)CO)O[C@H]2OC(C)(C)O[C@@H]21`, for which the Potency was > 46 µM (inactive).

Take `Cc1cc(C)n(C(=O)CNC(=O)CCc2ccccc2)n1`: the Potency is > 20.6 µM (inactive).

As for `CCOC(=O)C(OC(=O)c1sc(=S)n(C)c1C)C(C)=O` (centres undefined), the Potency is > 20.6 µM (inactive).

`CSc1nc2sc3c(c2c(=O)n1C1CCCCC1)CCN(C)C3`: the Potency is > 20.6 µM (inactive).

`COc1cc2c(cc1OC)C1(CCCC1)C(N)=C2C#N`: the Potency was > 20.6 µM (inactive).

Regarding `CC(=O)[C@@]1(O)CC[C@H]2[C@@H]3CCC4=CC(=O)CC[C@]4(C)[C@H]3[C@@H](O)C[C@@]21C`, the Potency was 0.0133 µM (active).

Regarding `CCCOc1ccc(/C(O)=C2/C(=O)C(=O)N(CCCn3ccnc3)C2c2cccs2)cc1` (centres undefined), the Potency was > 20.6 µM (inactive).

As to `O=C(Nc1ccc2c(c1)OCO2)c1cncc(Br)c1`, the Potency is > 20.6 µM (inactive).

On to `CCOC(=O)c1c(N)sc(=S)c2c1CCC2`, for which the Potency was > 20.6 µM (inactive).

With `COC(=O)c1ccc(C2NC(C(=O)O)CS2)cc1` (centres undefined), the Potency was > 20.6 µM (inactive).

With `O=C(COc1ccccc1)Nc1ccc(-c2nnc(-c3ccco3)o2)cc1`, the Potency is > 20.6 µM (inactive).

With `Oc1ccc(Br)cc1CNn1cnnc1`, the Potency is > 20.6 µM (inactive).

Turning to `COc1ccccc1C1/C(=C(/O)c2ccc(OC(C)C)cc2)C(=O)C(=O)N1c1cc(C)on1` (centres undefined), the Potency is > 20.6 µM (inactive).

Take `CC(C)(C)n1nnc(CCc2nnn(C(C)(C)C)n2)n1`: the Potency was > 20.6 µM (inactive).

In the case of `Cc1cc(=O)oc(C)c1C(=O)NCC(C)NC(=O)c1c(C)cc(=O)oc1C` (centres undefined), the Potency is > 20.6 µM (inactive).

For the molecule `Cn1c(=O)[nH]c(=O)c2c1nc(Br)n2CCSc1nnnn1-c1ccccc1`, the Potency was > 20.6 µM (inactive).

Take `Cc1ccc(Oc2nc3c(c(=O)n(Cc4ccccc4F)c(=O)n3C)n2C)cc1`: the Potency was > 20.6 µM (inactive).

Take `COc1ccc(-c2nc3n(n2)C(=O)CC(c2ccco2)S3)cc1` (centres undefined): the Potency is > 20.6 µM (inactive).

As for `CCN(CC)CCCN1C(=O)C(=O)/C(=C(/O)c2ccc3c(c2)CC(C)O3)C1c1ccncc1` (centres undefined), the Potency was > 20.6 µM (inactive).

With `CCCCCCCCCCCCCCCCCC(=O)NC[C@@H](COP(=O)([O-])OCC[N+](C)(C)C)OCC`, the Potency is > 46 µM (inactive).

In the case of `ClC(Br)=C(n1cnc2ccccc21)n1cnc2ccccc21`, the Potency is > 20.6 µM (inactive).

For the molecule `CC(C)(C)OC(=O)N1CC=C2C(C#N)=C(N)C(C#N)(C#N)[C@H](c3cccnc3)[C@H]2C1`, the Potency was > 20.6 µM (inactive).

Consider `COCc1cc(C)nc(SCC(=O)Nc2ccc(C)c(C)c2)c1C#N`, for which the Potency was > 20.6 µM (inactive).

Consider `CC[C@H](C)[C@@H]1O[C@]2(CC[C@@H]1C)C[C@H]1C[C@H](CC=C(C)[C@@H](O[C@@H]3C[C@H](OC)[C@H](O[C@@H]4C[C@H](OC)[C@H](O)[C@H](C)O4)[C@H](C)O3)[C@@H](C)C=CC=C3CO[C@@H]4[C@@H](O)C(C)=C[C@@H](C(=O)O1)[C@]34O)O2`, for which the Potency is > 20.6 µM (inactive).

In the case of `O=C1c2ccccc2S(=O)(=O)N1CC(O)COc1ccc(Cl)cc1` (centres undefined), the Potency is > 20.6 µM (inactive).

For the molecule `CCc1ccc(NC(=O)CSC2=C(C#N)C(c3ccc4c(c3)OCO4)CC(=O)N2)cc1` (centres undefined), the Potency is > 20.6 µM (inactive).
